The values that follow come from PubChem BioAssay (EPA / NIEHS).

Read-out in assay [1]: Vascular cell adhesion molecule 1 (VCAM1), VCAM1 (gene 7412)
Briefly: BSK_hDFCGF_VCAM1: BioMAP Diversity Plus: hDFCGF Assay for Vascular cell adhesion molecule 1 (VCAM1) Biomarker Activity (AID 2283065).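 As to AC50: VCAM-1 protein level quantified by ELISA after 24 h chemical exposure.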 The conditions noted are these: primary human foreskin fibroblasts; actives raise or lower the signal. The method in brief: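 ELISA readout of VCAM-1 on human dermal fibroblast primary cultures, 24 h after chemical exposure. Gain or loss of signal fitted in both directions against DMSO baseline.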

Read-out in assay [2]: Plasminogen activator inhibitor-1 (PAI1), SERPINE1 (gene 5054)
Nature of the assay: BSK_hDFCGF_PAI1: BioMAP Diversity Plus: hDFCGF Assay for Plasminogen activator inhibitor-1 (PAI1) Biomarker Activity (AID 2283066). The settings on record: primary human foreskin fibroblasts; actives raise or lower the signal. In short, it runs like this: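 PAI-1 levels in human dermal foreskin fibroblasts were quantified by ELISA 24 h after dosing, with gain or loss analysed against DMSO. Overt cytotoxicity was checked by sulforhodamine B total-protein staining in parallel cultures.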

Read-out in assay [3]: Intercellular Adhesion Molecule 1 (ICAM1), ICAM1 (gene 3383)
Nature of the assay: BSK_KF3CT_ICAM1: BioMAP Diversity Plus: KF3CT Assay for Intercellular Adhesion Molecule 1 (ICAM1) Biomarker Activity (AID 2283067). The settings on record: primary human keratinocytes with fibroblasts; actives raise or lower the signal. The method in brief:
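Cell-surface ICAM-1 was measured by ELISA 24 h after dosing primary human skin keratinocytes co-cultured with fibroblasts. Parallel SRB staining tracked overt cytotoxicity. Gain or loss of signal was fitted relative to DMSO.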

Read-out in assay [4]: Interferon-gamma inducible Protein 10 (IP10), CXCL10 (gene 3627)
Nature of the assay: BSK_KF3CT_IP10: BioMAP Diversity Plus: KF3CT Assay for Interferon-gamma inducible Protein 10 (IP10) Biomarker Activity (AID 2283068). The conditions noted are these: primary human keratinocytes with fibroblasts; actives raise or lower the signal. The method in brief:
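Human keratinocyte plus foreskin fibroblast primary co-culture exposed to test chemical for 24 h; IP-10 measured by ELISA. Concentration-response fitted bidirectionally against DMSO control as baseline.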

Assay [5] in a line: BSK_KF3CT_SRB: Viability Assessment in the BioMAP Diversity Plus: KF3CT Assay (AID 2283069).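 Also: read 24 h after compound addition.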 The settings on record: primary human keratinocytes with fibroblasts. The method in brief: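 Overt cytotoxicity is assessed as total protein by sulforhodamine B staining in parallel human skin co-cultures at 24 h after dosing. DMSO serves as negative control and baseline.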
Read-out in assay [6]: Interleukin-1 alpha (IL1a), IL1A (gene 3552)
Briefly: BSK_KF3CT_IL1a: BioMAP Diversity Plus: KF3CT Assay for Interleukin-1 alpha (IL1a) Biomarker Activity (AID 2283070). The settings on record: primary human keratinocytes with fibroblasts; actives raise or lower the signal. In short, it runs like this:
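Readout is IL-1a level by ELISA, compared bidirectionally with DMSO as baseline. Cells: human keratinocytes co-cultured with foreskin fibroblasts, harvested 24 h post-dose.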

Read-out in assay [7]: TIMP metallopeptidase inhibitor 2 (TIMP2), TIMP2 (gene 7077)
Briefly: BSK_KF3CT_TIMP2: BioMAP Diversity Plus: KF3CT Assay for TIMP metallopeptidase inhibitor 2 (TIMP2) Biomarker Activity (AID 2283071). The settings on record: primary human keratinocytes with fibroblasts; actives raise or lower the signal. In short, it runs like this: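 TIMP-2 measured by ELISA at 24 h in human keratinocyte/fibroblast primary co-cultures exposed to chemicals. Both increases and decreases were fitted against DMSO. Parallel cultures were stained with SRB for total protein as an overt-cytotoxicity check.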

Read-out in assay [8]: Transforming growth factor beta 1 (TGFb1), TGFB1 (gene 7040)
Nature of the assay: BSK_KF3CT_TGFb1: BioMAP Diversity Plus: KF3CT Assay for Transforming growth factor beta 1 (TGFb1) Biomarker Activity (AID 2283072). The conditions noted are these: primary human keratinocytes with fibroblasts; actives raise or lower the signal. In short, it runs like this: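 ELISA quantifies TGF-b1 at 24 h post-dose in a primary human skin co-culture of keratinocytes and fibroblasts, with gain or loss judged against DMSO. Parallel SRB total-protein staining flags overt cytotoxicity.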

Read-out in assay [9]: C-C motif chemokine 2 (Homo sapiens) (UniProt P13500)
Briefly: BSK_KF3CT_MCP1: BioMAP Diversity Plus: KF3CT Assay for Monocyte Chemoattractant Protein 1 (MCP1/CCL2) Biomarker Activity (AID 2283073). The settings on record: primary human keratinocytes with fibroblasts; actives raise or lower the signal. In short, it runs like this: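 ELISA read-out of MCP-1, 24 h post-dose, in primary human skin keratinocytes co-cultured with fibroblasts. Parallel SRB staining monitors cytotoxicity; changes fitted both directions relative to DMSO.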

Read-out in assay [10]: Matrix Metallopeptidase 9 (MMP9), MMP9 (gene 4318)
Nature of the assay: BSK_KF3CT_MMP9: BioMAP Diversity Plus: KF3CT Assay for Matrix Metallopeptidase 9 (MMP9) Biomarker Activity (AID 2283074).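 As to AC50: MMP9 protein level quantified by ELISA in the co-culture.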 The conditions noted are these: primary human keratinocytes with fibroblasts; actives raise or lower the signal. In short, it runs like this:
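Values come from bidirectional fitting relative to DMSO of MMP-9 levels, which were measured by ELISA. Measurements were taken 24 h after chemical dosing of a keratinocyte and foreskin fibroblast co-culture.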

Calls of active or inactive are those of the source. The calls were made as follows: active = hit-call score of the fitted dose curve at least 0.9, where 1 is the maximum; inactive = score below 0.9.

For the molecule `CCC(C)N(C)C(=O)c1cc2ccccc2c(-c2ccccc2Cl)n1` (stereo not drawn), the result in assay [1], in [2], in assay [3], in assay [4], in [5] and in assay [6] was inactive. Moreover, the result in assay [7], in assay [8], in [9] and in assay [10] was inactive.
For the molecule `NCCOCCOCCN`, the result in assay [1], in [4], in assay [5], in assay [6], in assay [7] and in [8] was inactive. For the same molecule, the outcome in assay [9] and in assay [10] was inactive.
On to `O=C1c2c(O)cccc2Cc2cccc(O)c21`, for which the AC50 in assay [1] was 20 µM (active); in [4] it was 28.8 µM (active); in assay [6], 18.9 µM (active); in assay [7], 20 µM (active); in [8], 24.6 µM (active); in assay [9], 20 µM (active). In addition, the AC50 in assay [10] is 10.2 µM (active). Moreover, the result in assay [2] and in [5] was inactive.
`O=C1O[C@H]([C@H](O)CO)C(O)=C1O`: the result in [1], in [2], in [4], in [5], in assay [6] and in [7] was inactive. The outcome in [8], in [9] and in [10] was inactive.
`CCCCCCC(CCCCCCCCCCC(=O)OCC(COC(C)=O)OC(C)=O)OC(C)=O` (stereo not drawn): the result in [1], in assay [4], in assay [5], in assay [6], in assay [7] and in assay [8] was inactive. For the same molecule, the outcome in [9] and in assay [10] was inactive. For the same molecule, the AC50 in [2] is 0.818 µM (active).
Take `CCCCC(CC)CO` (stereo not drawn): the outcome in assay [1], in assay [2], in assay [4], in [5], in [6] and in assay [7] was inactive. The result in assay [8], in assay [9] and in [10] was inactive.
As for `CCCCC(CC)COC(=O)CCCCCCCC(=O)OCC(CC)CCCC` (stereo not drawn), the outcome in assay [1], in [2], in assay [4], in assay [5], in assay [6] and in [7] was inactive. Further, the result in assay [8], in assay [9] and in assay [10] was inactive.
As for `C=CCCCCCCCCCCCC`, the result in assay [1], in assay [2], in assay [4], in assay [5], in assay [6] and in [7] was inactive. Besides, the outcome in assay [8], in assay [9] and in assay [10] was inactive.
Consider `Nc1nc(=S)c2[nH]cnc2[nH]1`, for which the outcome in assay [2], in assay [3], in assay [4], in assay [5], in assay [6] and in assay [7] was inactive. The outcome in assay [8], in assay [9] and in assay [10] was inactive.
For `CC(=O)O[C@]1(C(C)=O)CC[C@H]2[C@@H]3C=C(Cl)C4=CC(=O)[C@@H]5C[C@@H]5[C@]4(C)[C@H]3CC[C@@]21C`, the outcome in [1], in [5], in assay [6], in assay [7], in assay [8] and in [9] was inactive. Also, the result in assay [10] was inactive. For the same molecule, the AC50 in assay [2] is 1.74 µM (active).
Consider `CC(=O)O`, for which the result in [1], in assay [2], in [4], in [5], in assay [6] and in assay [7] was inactive. Further, the outcome in [8], in assay [9] and in assay [10] was inactive.
On to `CN(C)CCCN1c2ccccc2Sc2ccc(Cl)cc21`, for which the AC50 in assay [1] was 24.7 µM (active); in [2], 31.9 µM (active); in assay [4], 30.8 µM (active); in assay [5], 31.6 µM (active); in assay [6], 31 µM (active); in assay [8], 33.2 µM (active). The AC50 in [10] was 31.6 µM (active). Further, the outcome in assay [7] and in [9] was inactive.
`CC(=O)S[C@H](C(=O)N[C@H]1Cc2ccccc2[C@H]2CCC[C@@H](C(=O)O)N2C1=O)C(C)C`: the outcome in assay [1], in assay [2], in assay [4], in [5], in assay [6] and in assay [7] was inactive. The result in assay [8], in assay [9] and in assay [10] was inactive.
As to `CS(=O)(=O)c1ccc([C@@H](C[C@H]2CCC(=O)C2)C(=O)Nc2cnccn2)cc1Cl`, the result in assay [1], in [2], in assay [4], in assay [5], in assay [6] and in [7] was inactive. Also, the outcome in assay [8], in [9] and in assay [10] was inactive.
Regarding `Cc1c(C)c2c(c(C)c1O)CCC(C)(COc1ccc(CC3SC(=O)NC3=O)cc1)O2` (stereo not drawn), the AC50 in [1] was 11.8 µM (active); in assay [2], 8.87 µM (active); in assay [4], 11.3 µM (active); in assay [5] it was 13.8 µM (active); in [6] it was 29.5 µM (active); in assay [7] it was 20 µM (active). Also, the AC50 in assay [8] is 20.9 µM (active); in assay [9], 15.1 µM (active); in [10] it was 12.7 µM (active).
Take `CSc1ccc(Oc2ccc(S(N)(=O)=O)cc2CN(C)C)cc1C`: the result in [1], in [2], in [4], in [5], in assay [6] and in assay [7] was inactive. Moreover, the outcome in assay [8], in assay [9] and in [10] was inactive.
